Reference: ChEMBL document CHEMBL4513216, “Probing the Open Global Health Chemical Diversity Library for Multistage-Active Starting Points for Next-Generation Antimalarials” (ACS Infect Dis, 2020)
Screen size: about 65,000 compounds; about 2,100 (3.2%) showed an effect of 50% or more. The median lay at about -52%. The entries come from a sample that favours strong results as a whole.

system: Plasmodium falciparum; assay: Screen against P. falciparum Asexual Blood Stage (ABS), at 5uM; assay type: functional, Dd2; conditions: tested at 5 uM

SMILES | INHIBITION [%]
CC(C)c1nccc([C@H]2C[C@@H]3CCN(Cc4ccco4)C[C@H]3O2)n1 | -19.7
Cc1[nH]c2ccccc2c1-c1ccnc(NCCN2CCOCC2)n1 | 82.5
O=C(NCCCNc1ccc(C(F)(F)F)cn1)c1ccc(F)cc1F | 72.5
CN(Cc1ccon1)c1nc(-c2ccccn2)nc2c1CCNCC2 | 76.3
COc1ccc(NC(=O)CCN2CC=C(c3cnn(C)c3)CC2)c(C)c1 | -33.1
CC(C)OCCNC1(c2ccc(Cl)cc2)CCOCC1 | 37.7
CN1CC[C@H]2[C@H](C[C@@H](CN3CCCC3)N2c2nccs2)C1 | 73.7
CCN1C[C@H]2[C@@H](C1)N(C(=O)Cc1ccsc1)CC[C@H]2OC | -31.1
CCCn1cc(C(=O)NC(C(=O)O)c2ccccc2C(F)(F)F)c(C)n1 (stereo unspecified) | -51.5
CNc1cc(C)nc(N2C[C@H](C3CC3)[C@@H](N)C2)n1 | 88.3
CCC(CNC(=O)CNC(C)=O)Oc1cccc(F)c1 (stereo unspecified) | 85
CC(=O)N1CC2(CCNCC2)c2cc(C)ccc21 | 1.98
COCCN1CC[C@@H]2CN(Cc3cccnc3OC)C[C@@H]2C1 | -68
Cc1nc(NCCC23CCCN2CCC3)cc(C2CCCNC2)n1 (stereo unspecified) | -29.1
Cc1noc(C)c1CN1C[C@H]2CNC[C@H]2C1 | 9.33
CC(=O)NC(C)C(=O)NCc1ccc(N2CCNC(=O)C2)cc1 (stereo unspecified) | -4.19
Cc1ccc(CN2Cc3nnn(C)c3C(COCCN(C)C)C2)s1 (stereo unspecified) | 73.9
CC(C)N1CCC2(CC1)CC(NCc1ccccn1)c1ccccc1O2 (stereo unspecified) | 70.7
COC(=O)N1CC2(CCNCC2)c2cc(Cl)ccc21 | 13.1
Cc1cccc(CN2CC[C@H]3[C@H]2CCN3C(=O)c2cnn(C)c2)n1 | -5.92
CCc1ccc(CNCC2CCN(CCO)CC2)cc1 | 84.2
CN1CCCc2c1nc1c(c2N)CCCC1 | 75.8
Cc1nn(C)c(C)c1C(C(=O)O)N1CC=C(c2ccccc2)CC1 (stereo unspecified) | -74.2
CC[C@H](C)[C@@H](CO)NC(C)Cc1ccccc1F (stereo partly specified) | 49.7
O=C(O)[C@@H]1CN(CC(=O)N2CCCCC2)C[C@H]1c1ccc(F)cc1 | -140
O=C(NC1CCC1)[C@H]1C[C@H]2NCCO[C@@H]2C1 | -269

SMILES | INHIBITION [%]
O=C(c1cc(F)cc(F)c1)N1C[C@H]2CNC[C@H]2C1 | 1.31
CN1CCN(C(=O)Cc2csc(-c3ccsc3)n2)C(c2ccccc2)C1 (stereo unspecified) | -7.38
CCCN1CCC[C@]2(CCC(=O)N2Cc2ccncc2)[C@H]1CC | -97.5
COc1ccc(CC(C)(O)CNC(=O)c2cccs2)cc1 (stereo unspecified) | 89.1
Cc1cccc(CN2C[C@@H]3COC[C@H](NS(C)(=O)=O)[C@@H]3C2)n1 | -96.6
Cc1nnc(N2CC[C@@H](OCC3CC3)[C@@H](Cc3ccccc3)C2)s1 | 84.8
OC(COCc1ccc(Cl)cc1)CN1CCC(c2ccn[nH]2)CC1 (stereo unspecified) | 70.9
CN1CCc2c(C#N)c(NCCCO)n3cnnc3c2C1 | -82.4
Cn1cc(CN2C[C@H]3CCC[C@@H](CNc4ncccn4)[C@H]3C2)cn1 | -87.3
c1cnn(CC2CCN(c3nc(C4CC4)nc4c3CCNCC4)CC2)c1 | 91
O=C(NC[C@H]1C[C@@H]2CCN1C[C@@H]2CN1CCOCC1)Nc1ccccc1 | -40.4
Cc1noc(C)c1CN1CC[C@H]2[C@H]1CCN2CC1CCOCC1 | -92
CCN1C[C@@H]2[C@@H](OC)CCN(C(=O)Cc3ccsc3)[C@@H]2C1 | 60
C[C@H]1C[C@@H]2CCN(Cc3ccccn3)C[C@H]2O1 | -59.7
COCCN1CCC2(COCc3cnc(-c4ccccc4)nc32)C1 (stereo unspecified) | 31.2
Cc1cccc(CN2CCC(NCC3CNc4cc(C)nn4C3)CC2)c1 (stereo unspecified) | 86.5
COCCOc1ccccc1CNCC1COC2(CCCC2)O1 (stereo unspecified) | 74.3
CSC1(CNC(=O)NC(C)Cc2cccc(F)c2)CCOCC1 (stereo unspecified) | -25.5
O=C(O)CN1CCC(F)(F)C2(CCN(c3ccccn3)C2)C1 (stereo unspecified) | -77.3
O[C@]12CCNC[C@H]1CN(c1ncccc1Cl)CC2 | -135
CS(=O)(=O)Cc1nc(CN2CC=C(c3ccccc3)CC2)cs1 | -50.8
c1cncc(COC[C@H]2CC[C@H]3[C@H](CCN3Cc3nccs3)O2)c1 | -35.5
CC1CCN(CC(=O)NC2CCN(C(C)c3ccccc3)CC2)CC1 (stereo unspecified) | 84.3
Cc1nnc(N2CCNCC2)c(C(N)=O)c1C | -11.3
c1cnc(N2CCC3(CC2)CN(CC2CC2)c2ccccc23)nc1 | 86.3
